This passage reports growth results from the supplement of paper PMC9262897, “Low-cost anti-mycobacterial drug discovery using engineered E. coli” (Nature Communications, 2022).

Molecules are shown by their SMILES. Structures can show the parent of a compound that is named as a salt. ± gives the standard deviation of the averaged measurements.

One assay has as its system E. coli TESEC Mtb DapB. The assay is described as follows: growth (OD600 after 10 h); higher = more growth (less inhibition). The conditions noted are these: arabinose induction (level): Low; compound 0.1 mM; raw OD600 reference: median of DMSO wells 0.227, cell-free background 0.041. Here is the method:
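TESEC E. coli strains in which the native enzyme is deleted and replaced by arabinose-inducible Mtb Asd, DapB, CysH or TrpD, each grown in its selective medium. Strains were screened against the Prestwick library at 0.1 mM and 1% DMSO in 384-well format at low and high arabinose induction. Growth is read as OD600 after 10 h in triplicate.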
As for `CCC(=O)O[C@@](Cc1ccccc1)(c1ccccc1)[C@@H](C)CN(C)C` [Levopropoxyphene napsylate], the growth worked out at 0.205 ± 0.011.

On to `COP(=O)(OC)C(O)C(Cl)(Cl)Cl` (centres undefined) [Trichlorfon], for which the growth was found to be 0.272 ± 0.071.

For `CCN[C@@H](C)Cc1cccc(C(F)(F)F)c1` [Dexfenfluramine hydrochloride], the growth was 0.246 ± 0.0058. In the case of `CN1C(=O)CCS(=O)(=O)C1c1ccc(Cl)cc1` (centres undefined) [Chlormezanone], the growth was 0.207 ± 0.011.

With `O=c1c2ccccc2[se]n1-c1ccccc1` [Ebselen], the growth is 0.249 ± 0.014. Compound `C[C@@H]1CN([C@H]2CC[C@](C#N)(c3ccc(F)cc3)CC2)CC[C@]1(C(=O)O)c1ccccc1` [Levocabastine hydrochloride] came in with a growth of 0.265 ± 0.029. Turning to `C[N+]12CCC(CC1)C(OC(=O)C(O)(c1ccccc1)c1ccccc1)C2` (centres undefined) [Clidinium bromide], the growth came to 0.201 ± 0.0094.

Compound `C[C@]12CCC(=O)C(O)=C1CC[C@@H]1[C@@H]2CC[C@]2(C)C(=O)CC[C@@H]12` [Formestane] had a growth of 0.159 ± 0.0083. `NCCCNCCSP(=O)(O)O` [Amifostine]: the growth turned out to be 0.209 ± 0.0086. As for `CC(C)(N)Cc1ccccc1` [Phentermine hydrochloride], the growth was 0.233 ± 0.014. The compound `CN[C@@H]1C[C@@H](c2ccc(Cl)c(Cl)c2)c2ccccc21` [Indatraline hydrochloride] gave a growth of 0.05117 ± 0.00042. On to `C[C@@H]1CC[C@H]2[C@@H](C)C(=O)O[C@@H]3O[C@@]4(C)CC[C@@H]1[C@]32OO4` [Artemisinin], for which the growth turned out to be 0.191 ± 0.0069. Turning to `CCCC[N+]1(C)[C@@H]2CC(OC(=O)[C@H](CO)c3ccccc3)C[C@H]1[C@@H]1O[C@@H]12` (some centres undefined) [Butylscopolammonium (n-) bromide], the growth came to 0.232 ± 0.015. Compound `O=P1(NCCCl)OCCCN1CCCl` (centres undefined) [Ifosfamide] gave a growth of 0.222 ± 0.026. `CCN(C(C)=O)c1cccc(-c2ccnc3c(C#N)cnn23)c1` [Zaleplon] yielded a growth of 0.201 ± 0.0029. `C[C@]12CCC(=O)C=C1CC[C@@H]1[C@@H]2C(=O)C[C@]2(C)C(=O)CC[C@@H]12` [Adrenosterone]: the growth came to 0.225 ± 0.032.

Compound `CN1CCN(C(=O)OC2c3nccnc3C(=O)N2c2ccc(Cl)cn2)CC1` (centres undefined) [Zopiclone] displayed a growth of 0.224 ± 0.04.

On to `O=C(O)CCCc1ccc(N(CCCl)CCCl)cc1` [Chlorambucil], for which the growth is 0.259 ± 0.023. In the case of `CCC1(C)CC(=O)NC(=O)C1` [Bemegride], the growth is 0.23 ± 0.013. Turning to `CCCCCC[C@H]1C(=O)O[C@H](C)[C@H](NC(=O)c2cccc(NC=O)c2O)C(=O)O[C@@H](C)[C@@H]1OC(=O)CC(C)C` [Antimycin A], the growth is 0.278 ± 0.058. With `CC(=O)OCC1=C(C(=O)O)N2C(=O)[C@@H](N)[C@H]2SC1` [Cephalosporanic acid, 7-amino], the growth is 0.215 ± 0.0044. Regarding `CC(N)C(O)c1ccccc1` (centres undefined) [Phenylpropanolamine hydrochloride], the growth turned out to be 0.226 ± 0.025. In turn, `C[C@]12Cc3c[nH]nc3C[C@@H]1CC[C@@H]1[C@@H]2CC[C@@]2(C)[C@H]1CC[C@]2(C)O` [Stanozolol] gave a growth of 0.193 ± 0.0045.

The compound `NC(=O)CN1CCCC1=O` [Piracetam] displayed a growth of 0.208 ± 0.028. Still for that read-out and setting: in the case of `O=P1(N(CCCl)CCCl)NCCCO1` (centres undefined) [Cyclophosphamide] it was 0.216 ± 0.029.

For a further assay, the system named is E. coli TESEC Alr+ wild-type control. The description is as above. The conditions noted are these: compound 0.1 mM; raw OD600 reference: median of DMSO wells 0.49, cell-free background 0.052. Here is the method: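 TESEC Mtb Alr E. coli (ΔaraC ΔtolC ΔentC Δalr ΔdadX, arabinose-inducible Mtb Alr) or the Alr+ wild-type control strain, grown in defined M9-fructose medium without D-alanine in 96-well plates with Prestwick library compounds at 0.1 mM and 1% DMSO. Low Alr induction is 0.1 µM arabinose and high induction is 10 mM arabinose.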
For the compound `Clc1ccc(C(OCCN2CCCCC2)c2ccccc2)cc1` (centres undefined) [Cloperastine hydrochloride], the growth is 0.413 ± 0.033.

In the case of `CC(Cc1ccc(O)cc1)NCC(O)c1cc(O)cc(O)c1` (centres undefined) [Fenoterol hydrobromide], the growth stood at 0.575 ± 0.046.

As to `COc1ccc(CCN)cc1OC` [Homoveratrylamine], the growth amounted to 0.563 ± 0.069.

Compound `C(#CCN1CCCC1)CN1CCCC1` [Tremorine dihydrochloride] had a growth of 0.696 ± 0.067.

As for `C[N+]1(C)CCCC(OC(=O)C(O)(c2ccccc2)c2ccccc2)C1` (centres undefined) [Mepenzolate bromide], the growth was 0.435 ± 0.012. Regarding `C1CCc2nnnn2CC1` [Pentylenetetrazole], the growth was found to be 0.46 ± 0.054. Turning to `CC(=O)NC1CCSC1=O` (racemic) [N-Acetyl-DL-homocysteine Thiolactone], the growth was found to be 0.406 ± 0.015. In turn, `CC(NC(C)(C)C)C(=O)c1cccc(Cl)c1` (centres undefined) [Bupropion hydrochloride] registered a growth of 0.46 ± 0.026. `COP(=O)(OC)C(O)C(Cl)(Cl)Cl` (centres undefined) [Trichlorfon] came in with a growth of 0.505 ± 0.046.

Turning to `CN1C(=O)CCS(=O)(=O)C1c1ccc(Cl)cc1` (centres undefined) [Chlormezanone], the growth was determined as 0.615 ± 0.1. `O=c1c2ccccc2[se]n1-c1ccccc1` [Ebselen]: the growth amounted to 0.538 ± 0.076. With `C[C@]12CCC(=O)C(O)=C1CC[C@@H]1[C@@H]2CC[C@]2(C)C(=O)CC[C@@H]12` [Formestane], the growth was 0.392 ± 0.026. Turning to `CN[C@@H]1C[C@@H](c2ccc(Cl)c(Cl)c2)c2ccccc21` [Indatraline hydrochloride], the growth came out at 0.0509 ± 0.0003. As to `CCCC[N+]1(C)[C@@H]2CC(OC(=O)[C@H](CO)c3ccccc3)C[C@H]1[C@@H]1O[C@@H]12` (some centres undefined) [Butylscopolammonium (n-) bromide], the growth is 0.531 ± 0.1. Take `CCN(C(C)=O)c1cccc(-c2ccnc3c(C#N)cnn23)c1` [Zaleplon]: the growth amounted to 0.504 ± 0.065.

`O=C(O)CCCc1ccc(N(CCCl)CCCl)cc1` [Chlorambucil] came in with a growth of 0.537 ± 0.095. In turn, `CCC1(C)CC(=O)NC(=O)C1` [Bemegride] showed a growth of 0.467 ± 0.024. Consider `CCCCCC[C@H]1C(=O)O[C@H](C)[C@H](NC(=O)c2cccc(NC=O)c2O)C(=O)O[C@@H](C)[C@@H]1OC(=O)CC(C)C` [Antimycin A], for which the growth came to 0.428 ± 0.022. Compound `C[C@]12Cc3c[nH]nc3C[C@@H]1CC[C@@H]1[C@@H]2CC[C@@]2(C)[C@H]1CC[C@]2(C)O` [Stanozolol] registered a growth of 0.47 ± 0.038.
